# Bioassay records deposited in PubChem BioAssay by National Center for Advancing Translational Sciences (NCATS).
# Only some compounds are listed: those with a hit (about 21% of all), similar ones and a draw of the others.
# Pf growth 96h = P. falciparum growth inhibition at 96 hours. P. falciparum luciferase reporter growth, 96 h. 6.9% of 320,000 active. Potency, µM (series often up to 28.7 µM), without a hit: at the highest dose activity change, negative = inhibition, actives largely listed as inhibitors; note: potency is the fitted concentration of half-maximal effect; % is set by controls: 0 for no effect and ±100 for the full control effect
#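 Infected RBCs, 2% Hct / 0.05% parasitemia final; luciferase-reporter P. falciparum; cpd 96 h, 37 C, 5% CO2; luciferase detection reagent; luminescence.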
# CHX counter = counter-screen for Shiga toxin inhibitors: cycloheximide protein synthesis inhibition; 12% of 300,000 active; max response, %; cell reporter, cycloheximide protein synthesis inhibition counterscreen; in the data active = max response mostly above about 13%, no sharp cut-off; inactive = mostly below about 14%; note: read at 38.3 µM for the half of the compounds with a filed dose; 0% is about no effect
# HCMV antiviral = inhibitors of human cytomegalovirus. activity change, negative = inhibition, % at 57.5 µM. 4.5% of 410,000 active. HFF cells, HCMV-luciferase reporter, 72 h; hits give low values. AID 1259415; in the data active = activity change below about -60%; inconclusive = no clear call, values can overlap the other calls; inactive = above about -39%; note: % is set by controls: 0 for no effect and ±100 for the full control effect
#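 Inhibition of viral replication was scored as loss of reporter luminescence in HFFs infected with HCMV-luciferase (MOI 1 PFU/cell) for 72 h; compounds tested at 2 doses, normalized to buffer and Salinomycin controls.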
# Shiga inhibitor = Shiga toxin inhibition; 9.2% of 290,000 active; inhibition, % at 38.7 µM; Vero cells, Shiga toxin protein synthesis inhibition reporter; AID 2315; in the data active = inhibition mostly above about 28%, no sharp cut-off; inactive = mostly below about 43%; note: 0% is about no effect
# HCV inh = blocks hepatitis C virus; Potency, µM (series often up to 41.8 µM), inactives show at the top dose activity change, negative = inhibition, actives largely listed as inhibitors; AID 651820; Huh7.5.1 HCVcc-Cre infection, luciferase reporter, 44 h; 3.4% of 340,000 active; note: potency is the fitted concentration of half-maximal effect; % is set by controls: 0 for no effect and ±100 for the full control effect
#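 Luciferase read-out (15 sec integration) after a 15 min room-temperature substrate step quantifies HCVcc-Cre infection. Cells, 1,000 per well, had compound added 4 h post-plating, then virus at ~0.5 moi, and were cultured 44 h.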
# Pf growth 48h = P. falciparum growth inhibition at 48 hours (one generation); P. falciparum luciferase growth in erythrocytes, 48 h; Potency, µM (highest dose often 28.7 µM), without a hit: top-dose activity change, negative = inhibition, most hits filed as inhibitors; 5.9% of 310,000 active; AID 504832; note: potency is the fitted concentration of half-maximal effect; % is set by controls: 0 for no effect and ±100 for the full control effect
#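 First compound was added to culture medium, then infected red cells at 0.1% parasitemia and 2% hematocrit (final). After incubation at 37 C under 5% CO2, luciferase detection reagent was dispensed and light output recorded.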
# * hit, by the source's call; i = inactive; u = inconclusive; x = no result shown; + = active, no number; [ ] = remark or other dose. Unless noted, calls come from the whole dose curve; as a rule, active = well fitted inhibition curve with a large enough effect; inconclusive = small, poorly fitted or top-dose-only effect, or another doubt; inactive = no such curve, though single readings can be large or run the other way.
SMILES,Pf growth 96h,CHX counter,HCMV antiviral,Shiga inhibitor,HCV inh,Pf growth 48h
O=[N+]([O-])c1ccccc1N/N=C\c1ccccc1Cl,306.6%,26.1*,90.0,41.5*,5.4%,207.9%
Cc1cc(/C=N/NC(=O)C(=O)N2CCCC2)c(C)n1-c1cccc(Br)c1,75.9%,-2.5,-32.9,28.6,u,14.5%
Cc1nccc2[nH]c(=O)c(C(=O)NC3CCCCC3C)cc12 (configuration not stated),3.29µM*,1.3,-8.8,22.4,11.6%,u
COc1cccc(N(Cc2nnc3n2CCCCC3)C(=O)Nc2cccc(Cl)c2)c1,x,x,8.8,x,x,x
Cc1cccc(-c2noc(CNS(=O)(=O)c3ccccc3)n2)c1,-29.2%,18.0*,-19.0,9.8,-13.8%,22.8%
COc1cc(-c2noc(-c3ccc(NCc4cccnc4)c([N+](=O)[O-])c3)n2)cc(OC)c1OC,x,x,10.5,x,x,x
Cc1ccc(NC(=O)CN(C)C(=S)NC2CC2)cc1,-30.4%[5.75 µM],-1.3,-26.7,-7.6,6.6%,u
COc1ccc(Cn2c(-c3ccc(OC)cc3)n[nH]c2=S)cc1,13.4%,1.7,15.9,-7.6,2.9%,-14.5%
CCc1ccc(C2=NN(C(=O)OC)C(O)(C(F)(F)F)C2)cc1 (configuration not stated),172.4%,37.0*,29.5,61.7*,-1.9%,449.6%
Cc1ccc(S(=O)(=O)N(CC(=O)Nc2cccc([N+](=O)[O-])c2)C2CCCCC2)cc1,u,-0.7,u,2.6,-16.1%,u
O=C(Cc1cccs1)Nc1ccc(Cl)cc1,x,17.4*,-8.3,+,-8.8%,42.6%
COCc1nc2ccccc2n1Cc1ccccc1,u,20.3*,82.0,17.3,16.5%,30.0%
CCN(CC)S(=O)(=O)c1ccc2c(c1)c(=O)c(C(=O)N1CCN(c3cc(C)ccc3C)CC1)cn2C,x,x,11.6,x,x,x
CCN(Cc1ccccc1)C(=O)c1cccs1,x,x,-16.1,x,x,x
COC(=O)C1=C(C)NC(=O)/C1=C\c1cc(C)n(-c2ccccc2C)c1C,9.28µM*,-5.5,-27.6,-10.4,u,x
CC(C)CCNC(=O)c1cn(CC(C)C)c(=O)c2c1c1ccccc1n2C,u,-3.2,14.2,-3.4,4.9%,-23.6%
CC1=CC(C)(C)Nc2ccc(OC(=O)C(C)N3C(=O)c4ccccc4C3=O)cc21 (configuration not stated),u,0.9,-73.7*,-36.4,u,13.1µM*
Cc1nc(-c2cccc(S(=O)(=O)N3CCCCC3)c2)cs1,-8.4%,-1.4,-39.9,10.7,0.4%,14.8%
COc1ccc(C(=O)NCC(=O)OCc2ccccc2F)cc1,10.3%,11.1,-1.6,-0.2,1.5%,9.1%
COC(=O)[C@]12CCCCC=C1N(Cc1ccco1)C(=O)[C@H](CC(=O)NCc1cccc(C(F)(F)F)c1)C2,x,x,9.8,x,x,x
Fc1cccc(NC(=S)NCc2cccnc2)c1,7.38µM*,3.8,-10.8,-4.9,u,-11.2%
Cc1nc(SCC(=O)Nc2sccc2C(N)=O)c2c(C)c(C)sc2n1,x,x,13.3,x,x,x
CN1CCN(c2ccc([N+](=O)[O-])cc2C(=O)c2ccccc2)CC1,u,-1.3,-6.6,-7.2,u,u
C=CC(=O)c1ccc(CCCCCC)cc1,x,5.6,x,26.4,x,x
COCCNC(=O)c1ccc2c(c1)CCN2S(C)(=O)=O,5.4%,0.2,-61.8*,-10.7,13.9%,u
COc1ccc(NC(=O)NCCN2C(=O)C3C4C=CC(C4)C3C2=O)cc1 (configuration not stated),11.7µM*,32.1*,118.5,59.6*,0.0%,93.9%
O=C(NC1CCCCC1)N1CCC(c2nc(-c3ccc(S(=O)(=O)N4CCCC4)cc3)no2)CC1,4.5%,-3.2,-61.8*,-15.6,u,u
COc1ccccc1NC(=O)NNC(=O)COc1ccc2ccccc2c1,-7.8%,24.0*,1.4,-38.3,-0.7%,7.2%
CSCc1cc(N(C)C)nc(SCc2ccc(Cl)c(Cl)c2)n1,u,-8.5,21.8,-25.4,u,10.4µM*
COc1cccc(CNC(=O)c2cc(C)nc3c2c(C)nn3-c2cccc(F)c2)c1,x,x,15.4,x,x,x
